Results published in PubChem BioAssay (NCI).
The panel holds about 83,000 compounds, 20% with a hit somewhere; the sample as a whole holds those more often.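 Step 1: grow cells in 96-well plates. Step 2: add test compound at a single concentration. Step 3: incubate 48 h. Step 4: record percent growth.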 The source made the active and inactive calls. Rule for the calls: active = growth percent below 10; inactive = the rest.

Assays:
Assay in all cases: NCI-60 one-dose screen, 48 h (100 = growth as untreated, 0 = no growth, -100 = all killed)
Conditions in all cases: 10 µM unless noted
DU-145 prostate = test system: DU-145 prostate
K-562 leukemia = test system: K-562 leukemia
MALME-3M melanoma = test system: MALME-3M melanoma
MDA-MB-231 breast = test system: MDA-MB-231 breast
RXF 393 renal = test system: RXF 393 renal
SF-268 CNS = test system: SF-268 CNS
SF-295 CNS = test system: SF-295 CNS
SF-539 CNS = test system: SF-539 CNS
UACC-257 melanoma = test system: UACC-257 melanoma
M14 melanoma = test system: M14 melanoma

Measured: growth

C=C1CCC2C(C)(CO)C(O)CCC2(C)C1C/C=C1/C(=O)OCC1Oc1ccccc1C (stereo not given)
inactive: DU-145 prostate 82.8% | K-562 leukemia 30.6% | MALME-3M melanoma 109% | MDA-MB-231 breast 109% | RXF 393 renal 109% | SF-268 CNS 102% | SF-295 CNS 97.6% | SF-539 CNS 81.1% | UACC-257 melanoma 83.5% | M14 melanoma 67.1%

COc1ccc(-c2cnoc2-c2ccc(OC)cc2O)cc1
inactive: DU-145 prostate 30.9% | K-562 leukemia 25% | MALME-3M melanoma 41.1% | MDA-MB-231 breast 45.8% | RXF 393 renal 23.9% | SF-268 CNS 39.9% | SF-295 CNS 26.9% | SF-539 CNS 19.7% | UACC-257 melanoma 56.7% | M14 melanoma 14.9%

CCCCCCCCC(C)OC(=O)c1nn(C(C)=O)c2ccccc12 (stereo not given)
inactive: DU-145 prostate 110% | K-562 leukemia 106% | MALME-3M melanoma 106% | MDA-MB-231 breast 99.7% | RXF 393 renal 105% | SF-268 CNS 102% | SF-295 CNS 91.5% | SF-539 CNS 98.7% | UACC-257 melanoma 99.7% | M14 melanoma 101%

O=S(=O)(NCCCNc1nccc(-n2ccc3cccnc32)n1)c1ccc(Br)cc1
inactive: DU-145 prostate 104% | K-562 leukemia 101% | MALME-3M melanoma 118% | MDA-MB-231 breast 104% | RXF 393 renal 107% | SF-268 CNS 94.9% | SF-295 CNS 104% | SF-539 CNS 103% | UACC-257 melanoma 118% | M14 melanoma 110%

CCNc1nc(S(=O)(=O)CC)nc2ccccc12
inactive: DU-145 prostate 103% | K-562 leukemia 85.2% | MALME-3M melanoma 83.3% | MDA-MB-231 breast 102% | RXF 393 renal 107% | SF-268 CNS 92.3% | SF-295 CNS 105% | SF-539 CNS 88.3% | UACC-257 melanoma 85.5% | M14 melanoma 96.8%

COc1ccccc1CNCCCN1C(=O)c2ccc3c4c(ccc(c24)C1=O)C(=O)N(CCCNCCCCNCCCN)C3=O
inactive: MDA-MB-231 breast 15%
active: DU-145 prostate -92.6% | K-562 leukemia -15.1% | MALME-3M melanoma -91.8% | RXF 393 renal -66.8% | SF-268 CNS 1.6% | SF-295 CNS 1.52% | SF-539 CNS -55.9% | UACC-257 melanoma -91.1% | M14 melanoma -70.8%

O=C(CSc1nc2ccccc2[nH]1)c1ccc(N2CCOCC2)cc1
inactive: DU-145 prostate 107% | K-562 leukemia 99.5% | MALME-3M melanoma 100% | MDA-MB-231 breast 103% | RXF 393 renal 98.1% | SF-268 CNS 103% | SF-295 CNS 96.8% | SF-539 CNS 100% | UACC-257 melanoma 102% | M14 melanoma 106%

O=C([O][Sn]([O]C(=O)c1ccccn1)([c]1ccccc1)[c]1ccccc1)c1ccccn1
inactive: DU-145 prostate 92.3% | K-562 leukemia 24% | MALME-3M melanoma 86.4% | MDA-MB-231 breast 87.4% | RXF 393 renal 41.7% | SF-268 CNS 83.5% | SF-295 CNS 127% | SF-539 CNS 97.4% | UACC-257 melanoma 73.9% | M14 melanoma 85.8%

CC(C)(C)OC(=O)NC(CSCc1ccccc1)C(=O)ON1C(=O)CCC1=O (stereo not given)
inactive: DU-145 prostate 112% | K-562 leukemia 100% | MALME-3M melanoma 101% | MDA-MB-231 breast 111% | RXF 393 renal 124% | SF-268 CNS 102% | SF-295 CNS 124% | SF-539 CNS 99.5% | UACC-257 melanoma 99.8% | M14 melanoma 104%

C/C=C(\C)C(C(=O)NC1CCCCC1)N(C(=O)C1CCc2cc(F)ccc2O1)c1ccc(Cl)cc1 (stereo not given)
inactive: DU-145 prostate 108% | K-562 leukemia 99.7% | MALME-3M melanoma 109% | MDA-MB-231 breast 103% | RXF 393 renal 109% | SF-268 CNS 97.2% | SF-295 CNS 97.5% | SF-539 CNS 98.2% | UACC-257 melanoma 98.8% | M14 melanoma 103%

Nc1cccc(-c2nc3sccn3c2-c2ccnc(NCCNS(=O)(=O)c3ccc(C(F)(F)F)cc3)n2)c1
inactive: DU-145 prostate 43.4% | K-562 leukemia 47.2% | MALME-3M melanoma 42.1% | MDA-MB-231 breast 46% | RXF 393 renal 48.7% | SF-268 CNS 35.5% | SF-295 CNS 46.6% | SF-539 CNS 32% | UACC-257 melanoma 65% | M14 melanoma 53.6%

CCN(CC)c1ccc(CNc2ccnc3ccccc23)cc1
inactive: DU-145 prostate 70% | MALME-3M melanoma 49.5% | MDA-MB-231 breast 70.2% | RXF 393 renal 71.7% | SF-268 CNS 82.3% | SF-295 CNS 51.4% | SF-539 CNS 69.7% | UACC-257 melanoma 36.2% | M14 melanoma 56.2%
active: K-562 leukemia 9.95%

O=C(O)c1nc(-c2ccccc2)oc1N1CCOCC1
inactive: DU-145 prostate 109% | K-562 leukemia 94% | MALME-3M melanoma 120% | MDA-MB-231 breast 94.3% | RXF 393 renal 104% | SF-268 CNS 98.3% | SF-295 CNS 107% | SF-539 CNS 115% | UACC-257 melanoma 104% | M14 melanoma 106%

COC(=O)c1cc2cc(-c3ccc(OC)cc3)cnc2[nH]1
active: K-562 leukemia 8.43% | RXF 393 renal -36.4% | SF-295 CNS 0.983% | SF-539 CNS -27.2%
inactive: DU-145 prostate 18.1% | MALME-3M melanoma 56.3% | MDA-MB-231 breast 57.1% | SF-268 CNS 45.5% | UACC-257 melanoma 51.3% | M14 melanoma 14.3%

Nc1ncnc2c1c(-c1ccc(Oc3ccccc3)cc1)nn2C[C@@H]1SSC[C@@H]1O
inactive: DU-145 prostate 34% | MDA-MB-231 breast 52% | RXF 393 renal 37.7% | SF-268 CNS 29.7% | SF-295 CNS 38.3% | SF-539 CNS 40.9% | UACC-257 melanoma 14.6%
active: K-562 leukemia 2.87% | MALME-3M melanoma -7.41% | M14 melanoma -85.1%

CCN(CC)CCOC(=O)C(c1ccccc1)(c1ccccc1)C(C)C
inactive: DU-145 prostate 99% | K-562 leukemia 85.7% | MALME-3M melanoma 95.1% | MDA-MB-231 breast 74.3% | RXF 393 renal 95.6% | SF-268 CNS 86.1% | SF-295 CNS 91.1% | SF-539 CNS 107% | UACC-257 melanoma 63.2% | M14 melanoma 106%

CNC(=S)NNC(=O)C1CC1
inactive: DU-145 prostate 118% | K-562 leukemia 92.9% | MALME-3M melanoma 111% | MDA-MB-231 breast 114% | RXF 393 renal 117% | SF-268 CNS 109% | SF-295 CNS 115% | SF-539 CNS 104% | UACC-257 melanoma 102% | M14 melanoma 99.9%

CC(C)(C)n1cc(-c2ccnc(NCCCNS(=O)(=O)c3ccc(Br)cc3)c2)c(-c2cccc(O)c2)n1
active: K-562 leukemia -10.9% | MALME-3M melanoma -2.04% | MDA-MB-231 breast 8.91% | UACC-257 melanoma 9.16% | M14 melanoma 5.23%
inactive: DU-145 prostate 43% | RXF 393 renal 20.8% | SF-268 CNS 31.1% | SF-295 CNS 12% | SF-539 CNS 15.7%

COc1ccc(/C=N\NC(=O)CN2CCN(c3cc4c(cc3F)c(=O)c(C(=O)N/N=C/c3ccc(OC)c(OC)c3)cn4C3CC3)CC2)cc1OC
active: DU-145 prostate 4.82% | MALME-3M melanoma -71.9% | MDA-MB-231 breast -22.9% | SF-268 CNS -10.9% | SF-539 CNS -21.8%
inactive: K-562 leukemia 13.3% | RXF 393 renal 61.1% | SF-295 CNS 66.2% | UACC-257 melanoma 11.4% | M14 melanoma 20.3%

Oc1ccccc1/C=N/NC(=S)NC1CC2C=CC1C2 (stereo not given)
inactive: DU-145 prostate 88.7% | K-562 leukemia 33.3% | MALME-3M melanoma 102% | MDA-MB-231 breast 84.2% | RXF 393 renal 68.3% | SF-268 CNS 67.8% | SF-295 CNS 85% | SF-539 CNS 93.8% | UACC-257 melanoma 76.8% | M14 melanoma 47.7%

COc1cc(NC(N)=NCCC(C)(C)c2ccc(C(F)(F)F)cc2)ncc1C#N
active: K-562 leukemia -18.1% | MALME-3M melanoma -77.9% | UACC-257 melanoma -0.602% | M14 melanoma -73.7%
inactive: DU-145 prostate 39.6% | MDA-MB-231 breast 26% | RXF 393 renal 33.4% | SF-268 CNS 44.1% | SF-295 CNS 25.9% | SF-539 CNS 61.1%

CCC1=CCC[C@@]2(C)CCC[C@@]3(C)CCCC(C)(C)[C@]1([O-])[O+]32
inactive: DU-145 prostate 105% | K-562 leukemia 101% | MALME-3M melanoma 107% | MDA-MB-231 breast 121% | RXF 393 renal 111% | SF-268 CNS 107% | SF-295 CNS 99.7% | SF-539 CNS 103% | UACC-257 melanoma 105% | M14 melanoma 101%

CN1CCN(Cc2ccc(NC(=O)c3cncc(C#Cc4cnc(N)c5ccncc45)c3)cc2C(F)(F)F)CC1
inactive: DU-145 prostate 22.2% | SF-268 CNS 24.5% | SF-295 CNS 20.8% | UACC-257 melanoma 23.8%
active: K-562 leukemia -16.8% | MALME-3M melanoma -44.5% | MDA-MB-231 breast -33.7% | RXF 393 renal -30.1% | SF-539 CNS -20.6% | M14 melanoma 2.43%

CC(C)C1=CC2=C(C=O)C[C@@H]3[C@](C)(CCC[C@@]3(C)C(=O)OCC#CCN3CCCC3)[C@H]2CC1
inactive: DU-145 prostate 96.3% | K-562 leukemia 30.8% | MALME-3M melanoma 81.8% | MDA-MB-231 breast 89.3% | RXF 393 renal 72.6% | SF-268 CNS 86.9% | SF-295 CNS 79.7% | SF-539 CNS 63.9% | UACC-257 melanoma 86.6% | M14 melanoma 75.9%

CCC(C)/C(=C\C#N)NCCCN/C(=C/C#N)C(C)CC (stereo not given)
inactive: DU-145 prostate 122% | K-562 leukemia 98.8% | MALME-3M melanoma 108% | MDA-MB-231 breast 103% | RXF 393 renal 115% | SF-268 CNS 113% | SF-295 CNS 105% | SF-539 CNS 97.1% | UACC-257 melanoma 106% | M14 melanoma 96.1%

CC(C)(C)n1cc(-c2ccnc(NCCNS(=O)(=O)c3ccc(F)cc3)c2)c(-c2cccc(O)c2)n1
inactive: DU-145 prostate 74.9% | K-562 leukemia 15.4% | MALME-3M melanoma 53.5% | MDA-MB-231 breast 41% | RXF 393 renal 60% | SF-268 CNS 54.7% | SF-295 CNS 42.5% | SF-539 CNS 58.3% | UACC-257 melanoma 64.9% | M14 melanoma 46.2%

O=C(Nc1ccncc1)C(=O)c1cn(S(=O)(=O)c2ccc(Cl)cc2)c2ccccc12
active: SF-539 CNS 9.27%
inactive: DU-145 prostate 27.7% | K-562 leukemia 22.2% | MALME-3M melanoma 31.7% | MDA-MB-231 breast 45.7% | RXF 393 renal 25% | SF-268 CNS 41.8% | SF-295 CNS 13.1% | UACC-257 melanoma 75.9% | M14 melanoma 17.7%

Nc1ccc(C(=O)CSc2nc3ccccc3[nH]2)cc1
inactive: DU-145 prostate 103% | K-562 leukemia 103% | MALME-3M melanoma 107% | MDA-MB-231 breast 105% | RXF 393 renal 110% | SF-268 CNS 99.4% | SF-295 CNS 98.1% | SF-539 CNS 104% | UACC-257 melanoma 107% | M14 melanoma 108%
